“And” between values parts separate entries of the source, which are not always exact repeats. Equal entries are not always repeated. Out of some 300,000 compounds screened, about 37,000 (12%) were called active. The full list was thinned out, with actives kept by preference. Values without a mark were called inactive. Cut-off read from the data, not from the text of the source: active = max response mostly above about 13% (no sharp cut-off); inactive = mostly below about 14%.

The text below walks through data of PubChem BioAssay AID2314 (National Center for Advancing Translational Sciences (NCATS), 2010).

A short description of this assay: Cycloheximide Counterscreen for Small Molecule Inhibitors of Shiga Toxin. Note: read at 38.3 µM for the half of the compounds with a filed dose; 0% is about no effect. The note with it: cell reporter, cycloheximide protein synthesis inhibition counterscreen; hits give high values. In general terms: The purpose of a counterscreen is to sort out artefacts and off-target activity.
With `O=C(CNC(=O)OCc1ccccc1)NC1CCCCNC1=O` (stereo not drawn), the max response was 1.1%.

As to `CCNC(=O)CC1C(=O)N(c2ccc(OC)cc2)C(=S)N1CCc1ccncc1` (stereo not drawn), the max response is -6.33%.

As to `Cc1ccc(CN(Cc2cccnc2)C(=S)Nc2cc(Cl)ccc2C)cc1`, the max response is -1.05%.

As to `COc1cc(OC)cc(C(=O)Nc2ccc(-c3nc4ccccc4o3)c(O)c2)c1`, the max response is 24.8% (active).

In the case of `CN(C(=O)CSc1nnc(-c2c[nH]c3ccccc23)o1)C1CCS(=O)(=O)C1` (stereo not drawn), the max response is 1.22%.

`CCOC(=O)c1sc(=NC(=O)/C=C/c2cccs2)n(C)c1C`: the max response was 45% (active).

As to `O=C1CSC(c2ccccc2)N1c1nc(-c2ccc(Cl)cc2Cl)cs1` (stereo not drawn), the max response was -1.24%.

On to `O=C(O)C1CC=CC2CCN(C3CCCCC3)C(=O)C21` (stereo not drawn), for which the max response is -7.95%.

`C/C(=N\NC(=O)c1cccnc1)c1ccc(-n2ccnc2)cc1`: the max response is -1.63%.

For `Cc1cccc(NC(=O)CSCC(=O)Nc2nnc(C3CC3)s2)c1`, the max response is 6.4%.

On to `CCCc1nn(C)c2c(=O)[nH]c(-c3cc(S(N)(=O)=O)ccc3OCC)nc12`, for which the max response is -4.06%.

For the molecule `CCC1CCCCN1C(=S)Nc1ccc(SC(F)F)cc1` (stereo not drawn), the max response was 1.07%.

For the molecule `CCOC(=O)Cc1csc(SCc2cc(=O)oc3cc(O)ccc23)n1`, the max response is -1.72%.

In the case of `COc1ccc(C2/C(=C(/O)c3ccc4c(c3)CC(C)O4)C(=O)C(=O)N2Cc2ccncc2)cc1` (stereo not drawn), the max response was -3.17%.

For the molecule `Cc1cccc(C(=O)Nc2ccc(CC(=O)O)cc2)c1`, the max response is -5.6%.

For the molecule `CCN1C(=NCc2ccc(OC)cc2)N[C@@H](CCc2ccccc2)[C@H](C(=O)NCc2ccc(OC)cc2)[C@H]1C`, the max response was -3.38% and 1.66%.

As for `COc1ccc(N(C)C(=O)C2CCN(S(=O)(=O)c3cccc4nsnc34)CC2)cc1`, the max response was -1.67%.

Consider `COc1ccc(-c2nc3ccccc3c(=O)n2CCc2ccc(O)cc2)cc1`, for which the max response was 17.7%.

Turning to `CCOc1ccc(NC(=S)N2CCC(NC(=O)c3ccccc3)CC2)cc1`, the max response is -1.64%.

As for `CCc1nnc(NC(=O)CCC(=O)N2CCN(c3cc(C)ccc3C)CC2)s1`, the max response is -5.72%.

As for `Cc1cccc(NC(=O)COc2ccc(Br)cc2C)n1`, the max response is 42.7% (active).

Regarding `CCCCC1S/C(=N/N=C/c2cccs2)NC1=O` (stereo not drawn), the max response is -2.78%.

`COc1ccc(CN2CCn3ncc(C(=O)Nc4ccc(Cl)cc4Cl)c3C2=O)cc1`: the max response was -1.27%.

Regarding `O=C(Cn1cc(C(=O)c2cccs2)c2ccccc21)NCc1cccs1`, the max response was 39% (active).

In the case of `CCCCCCCCC(=O)NCCOc1ccccc1`, the max response was -1.44%.

Regarding `Cn1c(SCc2c(F)cccc2Cl)nnc1-c1cnccn1`, the max response was 56.4% (active).

As for `CCn1cc(S(=O)(=O)c2cccc(C)c2)c(=O)c2cc(F)c(N3CCN(C)CC3)cc21`, the max response is -2.21%.

Consider `N#C/C(=C\c1ccccc1C(F)(F)F)C(=O)Nc1ccccc1F`, for which the max response was -2.94%.

Consider `O=C(C1CC(=O)N(c2ccc(F)cc2)C1)N1CCN(c2ccccc2)CC1` (stereo not drawn), for which the max response is -1.52%.

`O=S(=O)(NC1CC1)c1ccc(Cl)cc1`: the max response is -3.78%.

Turning to `CC(C)[C@@H]1COC(c2cccc(C3=N[C@H](C(C)C)CO3)c2)=N1`, the max response was 33.7% (active).

Consider `COC(=O)C1[C@H]2SC(C)(C)C(C(=O)OC)N2C(=O)N1Cc1nc2ccccc2s1` (stereo partly drawn), for which the max response was 0.765%.

Consider `O=C(Nc1ncc2c(n1)CC(c1ccco1)CC2=O)c1ccc(Cl)cc1` (stereo not drawn), for which the max response was -2.44%.

For the molecule `CCOC(=O)C1=C(c2ccc(OC)cc2)C(=O)c2ccccc2C1=O`, the max response was 1.07%.

For the molecule `O=C(O)c1cccc(S(=O)(=O)Nc2ccc(O)cc2Sc2nc3ccccc3s2)c1`, the max response is 4.69%.

As for `O=c1c2ccccc2nc(N/N=C/c2ccccc2)n1O`, the max response is 11.3%.

With `CCOc1cccc(-c2nn3c(-c4ccccn4)nnc3s2)c1`, the max response was 22.6% (active).

With `COc1ccc(N(Cc2cc3ccc(C)cc3[nH]c2=O)S(=O)(=O)c2ccccc2)cc1`, the max response was 0.769%.

In the case of `Cc1nn(-c2ccccc2)c(Cl)c1C(=O)Nc1ccccc1`, the max response was 24.4% (active).

In the case of `Cc1cccc(NC(=S)N2CCC(c3nc4ccccc4s3)CC2)c1`, the max response is -8.19%.

Consider `CN(C)c1ccc(-n2cccc2/C=C2/SC(=Nc3ccc(F)cc3)NC2=O)cc1`, for which the max response was 1.13%.

As for `Cc1ccc(Nc2ncnc3c2cnn3C)c(C)c1`, the max response was 1.06%.

As to `Cn1cccc1-c1nc2ccccc2n1C`, the max response is 18% (active).

As for `Cc1c(-c2ccccc2)cn2c1-c1ccc(C)n1CC2`, the max response was -3.8%.

Regarding `O=C(O)c1ccc(/C=N/NC(=O)c2ccc(Br)cc2)cc1`, the max response is -2.33%.

As for `COc1cc(/C=C2/C(=O)ON=C2C)ccc1OCc1cccc(F)c1`, the max response was 27.9%.

`CCOC(=O)Cc1csc(NC(=O)COc2ccc3c(C)cc(=O)oc3c2)n1`: the max response is 5.78%.

For `Cc1cc2nc(C)n(CCCNC(=O)Nc3ccccc3)c2cc1C`, the max response is -3.47%.

`CC(Oc1ccc(Br)cc1Br)C(=O)NC1CCCC1` (stereo not drawn): the max response was -1.67%.

As for `CCn1c(SCCC(C)C)nnc1-c1c[nH]c2ccccc12`, the max response is -5.75%.

Turning to `CC(CN1CCCCC1)OC(=O)c1ccccc1Cl` (stereo not drawn), the max response was 22.1% (active).

Take `O=C(c1ccc(S(=O)(=O)N2CCOCC2)cc1)N1CCN(c2ccccc2)CC1`: the max response is -2.23%.

As for `Cc1ccc(Nc2nc(Cl)c(C=O)s2)cc1`, the max response was 46% (active).

For the molecule `O=S(=O)(Nc1ccc2[nH]ncc2c1)c1ccccc1Cl`, the max response is -3.76%.

Take `O=C(CN1C(=O)COc2ccc(Cl)cc21)N1CCOCC1`: the max response was -0.636%.

Take `COc1cc2c(cc1OC)C(c1cccc([N+](=O)[O-])c1)=NCC2`: the max response was -3.32%.

On to `Cc1cc(-c2nnc(SCC(=O)Nc3ccc(S(N)(=O)=O)cc3)n2N)n[nH]1`, for which the max response is 1.41%.

For `CC(=O)N1CCN(CC(=O)Nc2ccc(C)c(F)c2)CC1`, the max response was -6.08%.

With `Cc1cnc(NC(=O)c2ccc(Cl)nc2)s1`, the max response was 43.4% (active).

`O=C(c1cc(-c2ccc(O)cc2)on1)N1CCCc2ccccc21`: the max response was 32.9% (active).

`Cc1c(CNCCc2ccccc2)c(C(=O)O)c(C)n1-c1ccccc1`: the max response is 12.6% (active).

In the case of `O=S(=O)(c1cccs1)N1CCc2ccccc2C1`, the max response was -2.33%.

As to `Nc1nnnn1/N=C/c1cccc(Br)c1`, the max response is -1.37%.

As for `Cc1ccc2c(c1)N(CC(=O)N1CCC(O)CC1)C(=O)CO2`, the max response is -1.82%.

In the case of `Cc1ccc(C(=O)NCCNC(=O)c2cnccn2)cc1`, the max response is -0.952%.

As to `COc1ccc(-c2nnc(SCC(=O)c3cccs3)o2)c(OC)c1`, the max response is 51.4% (active).

In the case of `COc1cc(NC(=O)NCC2CCN(Cc3ccc(C)cc3)CC2)cc(OC)c1OC`, the max response was -2.97%.

Consider `O=C(/C=C/c1ccc(OCc2c(F)cccc2Cl)cc1)N1CCOCC1`, for which the max response was 27.3% (active).

For the molecule `Cc1ccccc1C(OCCN(C)C)C1CCCCC1` (stereo not drawn), the max response is -3.58%.

On to `COc1ccc(-c2nc3cnccn3c2NC(C)(C)CC(C)(C)C)cc1O`, for which the max response was -1.64%.

As to `CCN(CC)CCNc1nc(-c2ccc(OC(F)F)cc2)c(C)s1`, the max response is -2.43%.

As to `Cc1ccccc1NC(=O)c1ccc(COc2ccc3c(C)cc(=O)oc3c2)cc1`, the max response was -0.998%.

As to `O=C(Cc1cccs1)N/N=C/c1ccc(OCc2ccccc2)cc1`, the max response was -2.21%.

Turning to `COc1ccc(CCNC(=O)CS(=O)(=O)Cc2nc(-c3ccc(C)cc3)oc2C)cc1OC`, the max response is -4.16%.

In the case of `Cc1[nH]n(-c2ccccc2)c(=O)c1/C=N/NC(=O)c1ccoc1C`, the max response was 55% (active).

For the molecule `Cc1nc(CNS(=O)(=O)c2cccnc2)cs1`, the max response was -2.9%.

Take `O=C(NCCCN1CCOCC1)C1CCCN(S(=O)(=O)N2CCCCC2)C1` (stereo not drawn): the max response is 7.19%.

On to `Cc1cccc(-c2c(NC(=O)c3ccco3)oc3ccc(Cl)cc3c2=O)c1`, for which the max response was -1.7%.

For the molecule `Cc1cccc(C(=O)Nc2ccc(Oc3cnccn3)cc2)c1`, the max response is 22.6% (active).

As for `O=C(NCCCN1CCOCC1)c1cnn2c(-c3ccccc3)cc(-c3ccccc3)nc12`, the max response is -2.91%.

Take `Cc1csc(NC(=O)CSc2nnc(-c3cccnc3)o2)n1`: the max response was -7.35%.

On to `COC(=O)C1=C(O)/C(=C/c2ccc(OCC(=O)Nc3ccccc3)cc2)N=C1C`, for which the max response was -5.16%.

Regarding `COc1ccc(C(=O)CC(=O)C(=O)Nc2cc([N+](=O)[O-])ccc2OC)cc1`, the max response is -2.37%.

`COc1ccc(Cl)cc1NS(=O)(=O)c1cccc(C(=O)NCC2CCCO2)c1` (stereo not drawn): the max response is -3.64%.

Consider `O=C(NC1CCCC1)C1CCN(C(=O)Nc2cccc(Cl)c2)CC1`, for which the max response was -1.38%.

For the molecule `CCN1CCCC1CNC(=O)c1cc2cc(OC)c(OC)cc2[nH]1` (stereo not drawn), the max response is -3.29%.

As for `CCOC(=O)c1oc2ccccc2c1NC(=O)c1cccs1`, the max response was -3.1%.

With `C=CCn1c(-c2ccccc2OCC)n[nH]c1=S`, the max response was 5.03%.

`CC1CN(c2nc(-c3ccccc3)nnc2-c2ccccc2)CC(C)O1` (stereo not drawn): the max response was -4.84%.

In the case of `O=C1CCC(C(=O)N2CCCCO2)CN1Cc1cccc(C(F)(F)F)c1` (stereo not drawn), the max response is 30% (active).

Take `COc1ccccc1-n1c(O)c(C=NC2CC2)c(=O)[nH]c1=O`: the max response is -4.22%.

As to `Cc1ccc(S(=O)(=O)NCC(=O)N(CC(=O)NCC2CCCO2)c2cccc(F)c2)cc1` (stereo not drawn), the max response is 1.36%.

For the molecule `COc1ccc(N(C(=O)c2snc(C(N)=O)c2N)C(C(=O)NC2CCCC2)c2ccco2)cc1OC` (stereo not drawn), the max response was -2.38%.
